Screening results deposited in PubChem by National Center for Advancing Translational Sciences (NCATS).
PTAP TSG101 blk: blocks PTAP/TSG101 interaction to inhibit HIV-1 budding; Q99816; Fluorescence polarization, FITC-PTAP peptide / Tsg101 binding; Potency, µM (series often up to 115 µM), for inactives: at the top dose activity change, negative = inhibition, most hits filed as inhibitors; 340,000 tested, under 10 active; active means well fitted inhibition curve with a large enough effect in the main read-out, with a control signal flat, not every such curve was filed as active; inconclusive means small, poorly fitted or top-dose-only effect, or effect the other way, or a change in a side signal; inactive means no such curve, though single readings can be large or run the other way; further: % of control where 0% means no effect
Target sequence (Q99816 whole entry, looked up): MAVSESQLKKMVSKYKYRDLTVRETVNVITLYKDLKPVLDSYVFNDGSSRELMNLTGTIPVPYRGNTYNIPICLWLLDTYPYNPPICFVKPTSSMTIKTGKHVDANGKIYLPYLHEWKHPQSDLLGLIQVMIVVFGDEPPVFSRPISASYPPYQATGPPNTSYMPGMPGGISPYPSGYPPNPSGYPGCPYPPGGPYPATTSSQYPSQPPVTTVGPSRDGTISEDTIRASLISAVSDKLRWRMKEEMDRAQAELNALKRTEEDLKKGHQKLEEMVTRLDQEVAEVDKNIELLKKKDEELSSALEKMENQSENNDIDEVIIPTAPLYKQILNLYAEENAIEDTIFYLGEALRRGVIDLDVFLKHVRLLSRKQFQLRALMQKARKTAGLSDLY
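Compounds were pin-transferred onto Tsg101 binding domain (10 uM final) in HEPES pH 7.5 buffer, then FITC-PTAP peptide was added at 50 nM final. After 20 min at RT, polarization reported peptide displacement across a qHTS concentration series.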
Anesthetic bind: candidate novel general anesthetic via apoferritin binding; apoferritin/1-aminoanthracene competitive binding, fluorescence; Potency, µM (series often up to 77.5 µM), for inactives: at the highest dose activity change, negative = displacement, most hits filed as inhibitors; P02791; hit rate 0.074% among 350,000; further: on the % scale 0 is the no-effect control and ±100 the full control effect; nearly all actives have a fitted effect of over 20% in size
Target sequence (P02791 2-175 limits assumed): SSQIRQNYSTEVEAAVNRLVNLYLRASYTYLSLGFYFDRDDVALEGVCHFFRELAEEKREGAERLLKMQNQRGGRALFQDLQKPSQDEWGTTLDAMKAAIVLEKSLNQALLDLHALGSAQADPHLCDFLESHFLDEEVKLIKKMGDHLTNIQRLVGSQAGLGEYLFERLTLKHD
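Concentration-response curves derived by four-parameter Hill fitting of normalized fluorescence, where compounds displaced 1-AMA from 10 uM horse apoferritin following a brief 10 min room-temperature incubation; propofol titration acted as positive control.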
PINK1 expr mod: PINK1 expression modulation; PINK1 immunofluorescence, high-content cytometry, 24 h; Potency, µM (series often up to 76.6 µM), for inactives: at the top dose activation (PINK1 increase), actives largely listed as activators; hit rate 0.2% among 410,000; active means well fitted activation curve with a large enough effect; inconclusive means small, poorly fitted or top-dose-only effect; cell line not stated here; further: % of control where 0% means no effect; nearly all actives have a fitted effect of over 65% in size
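Measures PINK1 amount and localization on or inside mitochondria by immunofluorescence. Stable cells get compounds at 5 concentrations for 24 hours before fixation and staining; CCCP controls included.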
HTT ATP protect: protects HTT-Q103 PC12 cells, measured by ATP; PC12 HTT-Q103 induced, cytoprotection, ATP luminescence, 40 h; Potency, µM (doses to about 56.4 µM), for the others: cytoprotection (ATP increase), usual class: activators; hit rate 0.14% among 230,000; AID 1471; further: % of control where 0% means no effect; nearly all actives have a fitted effect of over 45% in size
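Readout: ATPlite luminescence (ATP level). Model: stable PC12, inducible Htt exon1 Q103-GFP. Inducer: tebufenozide, 100 nM final. Compounds: dose series. No G418 in medium.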
Epigenetic reg: derepresses silenced GFP reporter in murine cells; murine LDR cells, GFP reporter derepression, 30 h; Potency, µM (top dose mostly 53.9 µM), for inactives: at the top dose GFP activation, actives largely listed as activators; hit rate 0.2% among 280,000; further: % of control where 0% means no effect; nearly all actives have a fitted effect of over 60% in size
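Reporter derepression read as number of fluorescent GFP-positive objects, 20-120 um in size, counted by laser-scanning cytometer. Mouse LDR line with an epigenetically silenced CMV-GFP locus; compound incubation 30 h, 37 C.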
HttQ103 aggreg: mutant huntingtin aggregation inhibition; PC12 HttQ103-GFP aggregates, Acumen cytometry, 40 h; Potency, µM (series often up to 46.1 µM), for the others: at the highest dose activity change, negative = inhibition, usual class: inhibitors; hit rate 1.1% among 220,000; AID 1688; further: on the % scale 0 is the no-effect control and ±100 the full control effect; nearly all actives have a fitted effect of over 60% in size
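Quantitative HTS on tebufenozide-induced (100 nM) PC12 cells stably expressing polyQ103 Huntingtin exon 1–GFP. Reduction of bright GFP aggregates, detected by laser scanning cytometry after lysis, identified actives across the titration.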
* hit, by the source's call; u = inconclusive; x = no result shown; [ ] = another dose, or the depositor's remark. The entries come from a sample that favours hits as a whole. Unless noted, the call rests on the fitted dose curve; in most records, active means well fitted curve in the direction sought with a large enough effect; inconclusive means small, poorly fitted or top-dose-only effect, or another doubt; inactive means no such curve, though single readings can be large; an effect the other way counts as inactive or inconclusive. Potency means the concentration at half of the fitted maximal effect.

SMILES | PTAP TSG101 blk | Anesthetic bind | PINK1 expr mod | HTT ATP protect | Epigenetic reg | HttQ103 aggreg
COc1ccc(-n2c(-c3ccc(Br)cc3)c[n+]3c2CCC3)cc1 | -1% | -3% | -1% | -21% | 2% | u
Cc1ccccc1NC(=O)CN(C)S(=O)(=O)c1cccc2nsnc12 | x | -7% | -1% | x | 0% | x
CC(=O)N1CCc2c(sc(NC(=O)CSc3ccc(F)cc3)c2-c2nc3ccccc3s2)C1 | x | 57% | 3% | x | 8% | x
Cc1cc(Nc2ccccc2)nc(-c2ccccc2O)n1 | -6% | -12% | 11% | -11%[0.074 µM] | -1% | u
COc1ccccc1NC1=C(N2CCCCC2)C(=O)c2ccccc2C1=O | -4% | -7% | 16% | -49%[10 µM] | 1% | 13µM*
CN(c1cccc(NC(=O)c2ccc(N(C)S(=O)(=O)c3ccccc3)cc2)c1)S(C)(=O)=O | -12% | 1% | 0% | 19%[10 µM] | 3% | u
Cc1ccc(S(=O)(=O)N2CCN(c3nc(-c4ncccn4)nc4ccccc34)CC2)cc1 | x | x | 2% | x | x | x
Cc1ccc(O)c(C(=O)CC(=O)c2cccc(F)c2)c1 | -8% | -18% | 16% | -6%[10 µM] | -1% | 18µM*
COc1ccc(/C=C2\CCc3ccccc3C2=O)cc1Cn1nc(C)cc1C | 0% | u | -1% | -14% | 1% | 25µM*
CCCCCCCCCCS(=O)(=O)N/N=C/c1ccc([N+](=O)[O-])cc1 | -15% | 20µM* | 6%[38.3 µM] | -47% | 0% | 14%
CCOc1ccc(OCC)c(NC(=O)c2ccc(CNc3c(N4CCOCC4)c(=O)c3=O)cc2)c1 | -4% | -10% | -2% | 3.2µM* | 0% | u
O=C(Nc1cccnc1)C1(F)C(F)(F)C(F)(F)C(F)(F)C(F)(F)C1(F)F | -7% | 13µM* | 0% | -54% | 0% | 6.3µM*
CC(C)c1nn2c(=O)cc(COC(=O)c3cccc(NC(=O)CCc4ccccc4)c3)nc2s1 | x | -1% | 0% | x | -5% | x
O=S(=O)(c1ccc(NC(=S)NC23CC4CC(CC(C4)C2)C3)cc1)N1CCCCC1 | x | x | 18µM* | x | x | x
COc1ccc(/C=C/C(=O)N2CCc3c(cnc(C)c3CNS(=O)(=O)c3cccs3)C2)cc1 | x | x | 0% | x | x | x
O=C(CCN1C(=O)COc2ccccc21)NCCCN1CCN(c2ccccc2F)CC1 | -5% | 2% | x | -34% | -1% | 3.2µM*
COc1cc(=O)n2c(c1C(=O)N(C)Cc1nonc1C)CCN(C(=O)c1cc(C)ccc1C)CC2 | x | x | 0% | x | x | x
O=c1cc(CN2CCN(c3ccccc3F)CC2)c2cc3c(cc2o1)CCCC3 | 0% | -14% | 26%[38.3 µM] | 1.1µM* | -1% | 0.63µM*
CC(C)c1noc2ncc(C(=O)c3cc(Cl)cc(Cl)c3O)cc12 | 2% | u | u | -17% | 1% | 11µM*
COC(=O)C1=CO[C@@H](C)[C@H]2CN3CCc4c([nH]c5ccccc45)[C@@H]3C[C@H]12 | 0% | -8%[29.3 µM] | 0% | -17%[40.3 µM] | 8%[16.9 µM] | x
O=C(Cc1ccccc1)NCC(=O)OCC(=O)c1ccc2ccccc2c1 | x | x | 1% | x | x | x
CCOC(=O)c1c(-c2ccccc2)csc1NC(=S)NC | -6% | -6% | -2% | 20%[10 µM] | -1% | -24%
Cc1nnc(NC(=O)CSc2nnnn2Cc2ccccc2)s1 | -1% | 2% | -2% | u | -2% | 0.35µM*
N#C/C(=C\c1ccc(N2CCOCC2)o1)c1nc2ccccc2[nH]1 | u | 70% | 14µM* | -60% | 13µM* | -31%
Cc1cc(C)n(-c2ccc(C(=O)N3CCc4c(cnc(C)c4CNC(=O)c4ccccc4F)C3)cc2)n1 | x | x | 2% | x | x | x
FC(F)Sc1ccc(NC(=S)NCc2ccccc2)cc1 | 0% | -22% | 14µM* | -21% | -3% | -14%
Cc1ccc(C)c(S(=O)(=O)NCc2nc(N3CCCC3)c3cc(Cl)ccc3n2)c1 | x | x | 1% | x | x | x
CCOC(=O)c1c(C)c(C(=O)Nc2ccc(N(C)C)cc2)c(C)n1CC | -1% | -18% | 11µM* | -83% | -2% | 16%
CN(C(=O)c1cnn(-c2ncc3c(n2)-c2ccccc2CCC3)c1C1CC1)C1CCOC1 (centres undefined) | x | x | 0% | x | x | x
